For the assay, the target named is Genome polyprotein (Poliovirus type 1 (strain Mahoney)) (UniProt P03300). Put plainly: inhibitors of poliovirus polymerase RNA elongation – biochemical, fluorescence polarization, total intensity, primary screen (AID 588519). For z-score: compound at 16.7 µg/mL. To be noted: stronger effect = lower value; for % elongation: compound at 16.7 µg/mL; for z-score: measured here: FP z-score. In general terms: Polarisation of emitted light reports the rotation of a fluorescent probe.
Sequence of Genome polyprotein (Poliovirus type 1 (strain Mahoney)) (P03300 1749-2209 limits assumed): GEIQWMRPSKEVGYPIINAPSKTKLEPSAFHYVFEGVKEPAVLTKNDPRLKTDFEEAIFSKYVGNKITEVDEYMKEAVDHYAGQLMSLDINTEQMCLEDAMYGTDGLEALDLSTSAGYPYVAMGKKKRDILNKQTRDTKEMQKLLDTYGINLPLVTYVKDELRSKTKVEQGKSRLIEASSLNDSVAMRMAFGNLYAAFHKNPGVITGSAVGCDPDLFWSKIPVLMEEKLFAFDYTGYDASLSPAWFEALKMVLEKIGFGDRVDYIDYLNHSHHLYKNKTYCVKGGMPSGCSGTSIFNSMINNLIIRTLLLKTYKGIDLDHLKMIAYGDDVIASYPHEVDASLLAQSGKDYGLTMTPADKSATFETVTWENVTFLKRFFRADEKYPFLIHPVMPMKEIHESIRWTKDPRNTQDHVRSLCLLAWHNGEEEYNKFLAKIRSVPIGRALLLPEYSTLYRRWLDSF

Where [1] appears, read: measured here: total intensity read-out.

SMILES strings stand for the structures. The whole screen tested about 150,000 compounds, of which about 1,000 (0.67%) were called active. The sample holds actives, similar compounds and a random draw of the others, so the mix is not that of the screen. Cut-off read from the data, not from the text of the source: active = % elongation below about 90%; inactive = the rest, inconclusive results apart.

Turning to `CCOc1ccccc1N(CC)C(=O)Nc1cn(C)c(=O)c2ccccc12`, the % elongation was 103% (inactive) and the z-score stood at -0.7. Also, the % elongation under setting [1] came to 104%.

As for `O=C(CNc1ccccc1N1CCCCC1)N1CCc2ccccc21`, the % elongation is 102% (inactive) and the z-score is 0.1. Further, the % elongation under setting [1] turned out to be 94%.

For the compound `Cc1ccc(N2C(=O)NC(=O)/C(=C\c3ccco3)C2=O)c(C)c1`, the % elongation is 99% (inactive) and the z-score is -0.2. Under setting [1], the % elongation amounted to 97%.

Consider `Cc1ccc(-n2cc[nH]c(=O)c2=O)cc1`, for which the % elongation was 103% (inactive) and the z-score was 0.3. Under setting [1], the % elongation was 102%.

Regarding `O=C(O)CCCN1C(=O)c2ccccc2Sc2ncccc21`, the % elongation is 101% (inactive) and the z-score was -0.2. The % elongation under setting [1] was determined as 105%.

As to `Fc1ccc(NC(=S)N2CCN=C2Nc2ccc(F)cc2)cc1`, the % elongation was 87% (active) and the z-score was -5.7. The % elongation under setting [1] stood at 82%.

On to `S=C(c1ccc(-c2ccccc2)o1)N1CCCCC1`, for which the % elongation was 99% (inactive) and the z-score was -0.3. The % elongation under setting [1] was 101%.

`COC(=O)c1ccccc1NC(=O)C1CC(c2cccc(Br)c2)=NO1` (stereo unspecified): the % elongation was 104% (inactive) and the z-score is 0.6. Besides, under setting [1], the % elongation worked out at 106%.

On to `COc1ccc(NC(=S)N2CCCCC2)cc1`, for which the % elongation is 100% (inactive) and the z-score was -0.3. In addition, under setting [1], the % elongation is 108%.

Regarding `c1ccc2cc3cnccc3cc2c1`, the % elongation was 100% (inactive) and the z-score was -0.3. Further, under setting [1], the % elongation was 102%.

For the compound `CCOc1ccccc1CNC(=O)Nc1cn(CC(C)C)c(=O)c2ccccc12`, the % elongation is 28% (active) and the z-score is -6. Besides, the % elongation under setting [1] is 48%.

For the compound `CCOc1ccc2nc(NC(=O)c3ccccc3OC)sc2c1`, the % elongation is 99% (inactive) and the z-score was -0.1. The % elongation under setting [1] is 92%.

For the compound `N#CSc1ccc(N)c(Br)c1`, the % elongation is 75% (active) and the z-score is -3.8. In addition, the % elongation under setting [1] amounted to 83%.

Take `CCc1c(C)sc(NC(=O)c2cccs2)c1C(N)=O`: the % elongation is 74% (active) and the z-score is -2.8. The % elongation under setting [1] amounted to 79%.

`CCOc1ccc(S(=O)(=O)NCCSc2ccccc2)cc1`: the % elongation was 100% (inactive) and the z-score is -0.1. Further, the % elongation under setting [1] worked out at 103%.

`O=C(CSc1nnc2ccccn12)c1ccccc1`: the % elongation was 101% (inactive) and the z-score was found to be 0.1. Also, under setting [1], the % elongation stood at 103%.

In the case of `CCN(CC)c1nc(C#N)nc(OC)n1`, the % elongation is 87% (active) and the z-score was -1.5. In addition, the % elongation under setting [1] amounted to 90%.

On to `CCn1c(=O)cc(O)c2ccccc21`, for which the % elongation is 115% (inactive) and the z-score is 1.3. In addition, the % elongation under setting [1] is 123%.

Take `CC(C)OC(=O)C(C)n1cnc2sc(-c3ccccc3)cc2c1=O` (stereo unspecified): the % elongation is 104% (inactive) and the z-score amounted to 0. The % elongation under setting [1] came to 105%.

In the case of `CCCCN(C)C(=O)C1CCN(c2nn3cc(-c4ccc(OC)cc4)nc3s2)CC1`, the % elongation was 104% (inactive) and the z-score is 0.4. Under setting [1], the % elongation was determined as 105%.

For `CCOC(=O)c1sc(NC(=O)/C=C/c2ccc(Cl)cc2)cc1C`, the % elongation was 102% (inactive) and the z-score is 0.3. Moreover, the % elongation under setting [1] was found to be 106%.

`Cc1ccccc1CN1CCCN(Cc2ccccc2)S1(=O)=O`: the % elongation is 103% (inactive) and the z-score worked out at 0.1. Besides, the % elongation under setting [1] was 99%.

`CCOc1ccc(OCC(=O)OC(C)C(=O)Nc2ncc(Cl)cc2Cl)cc1` (stereo unspecified): the % elongation was 106% (inactive) and the z-score was 0.3. In addition, the % elongation under setting [1] turned out to be 97%.

Consider `Cc1c(NC(=O)Cc2ccc(S(=O)(=O)N3CCCCC3)cc2)c(=O)n(-c2ccccc2)n1C`, for which the % elongation was 102% (inactive) and the z-score is -0.1. Under setting [1], the % elongation stood at 108%.

On to `O=c1ccc(-c2ccc(S(=O)(=O)N3CCc4ccccc43)o2)n[nH]1`, for which the % elongation is 102% (inactive) and the z-score is 0.6. The % elongation under setting [1] turned out to be 108%.

Consider `Cc1ccccc1CN1CCN(CC(=O)NCc2cccs2)C1=O`, for which the % elongation was 98% (inactive) and the z-score was -0.7. Further, the % elongation under setting [1] is 103%.

With `CC(NC(=O)C1CCCN1C(=O)c1cccs1)c1ccc(-n2ccnc2)cc1` (stereo unspecified), the % elongation is 100% (inactive) and the z-score is -0.2. The % elongation under setting [1] was 104%.

Consider `CN(C)/C=C1/C(=O)Nc2ccccc21`, for which the % elongation was 98% (inactive) and the z-score is -0.1. Moreover, under setting [1], the % elongation is 103%.

With `O=C1CCC/C1=C1\SCC(=O)N1c1ccccc1`, the % elongation was 101% (inactive) and the z-score was -0.3. The % elongation under setting [1] came to 99%.

For `CN1/C(=C/C(=S)C(C)(C)C)Sc2ccccc21`, the % elongation was 84% (active) and the z-score was -1.7. Also, the % elongation under setting [1] was 83%.

On to `O=C(CN1C(=O)c2ccccc2C1=O)NN1C(=O)CSC1=S`, for which the % elongation was 97% (inactive) and the z-score came to -0.8. The % elongation under setting [1] was found to be 106%.

In the case of `Cc1c(C=Nc2ccc(S(=O)(=O)N(C)C)cc2)c(O)n(C)c(=O)c1C#N`, the % elongation is 104% (inactive) and the z-score was 0.1. Also, under setting [1], the % elongation was found to be 114%.

For `CCN(CC)S(=O)(=O)c1cc(C(=O)N2CCN(Cc3ccc4c(c3)OCO4)CC2)ccc1Cl`, the % elongation was 109% (inactive) and the z-score amounted to 0.8. For the same compound, under setting [1], the % elongation was found to be 109%.

As for `CCOC(=O)c1sc(NC(=O)/C=C/c2ccc(C(C)C)cc2)c(C(=O)OCC)c1C`, the % elongation was 105% (inactive) and the z-score turned out to be 0.3. Also, the % elongation under setting [1] came to 109%.

Turning to `CCC(=O)c1ccc(OCC(=O)NC2CCCCC2C)cc1` (stereo unspecified), the % elongation was 101% (inactive) and the z-score is -0.4. Further, the % elongation under setting [1] was found to be 93%.

As for `CC(C)c1ccc(NC(=O)Cn2c3ncccc3c(=O)n2-c2ccccc2)cc1`, the % elongation is 33% (active) and the z-score was -5.2. For the same compound, under setting [1], the % elongation was determined as 49%.

On to `O=C(CSc1ccc(Br)cc1)c1ccco1`, for which the % elongation was 97% (inactive) and the z-score was -0.9. Moreover, the % elongation under setting [1] was 89%.

As for `N#Cc1c(/N=C/c2c(O)[nH]c(=O)[nH]c2=O)sc2c1CCC2`, the % elongation was 110% (inactive) and the z-score was 1.2. Further, the % elongation under setting [1] was 130%.

For the compound `CCN(CC)CCN1COc2c(cc(Cl)c3cccnc23)C1`, the % elongation is 84% (active) and the z-score is -5.8. Also, the % elongation under setting [1] stood at 80%.

For the compound `CCNC(=O)C1CCCN(S(=O)(=O)N(CC)c2ccc(OCC)cc2)C1` (stereo unspecified), the % elongation was 103% (inactive) and the z-score was 0.5. For the same compound, the % elongation under setting [1] worked out at 105%.

Take `CCSc1nnc(NC(=O)c2ccc(C)c(S(=O)(=O)N(CC)CC)c2)s1`: the % elongation is 100% (inactive) and the z-score came out at -0.5. Also, the % elongation under setting [1] was 98%.

On to `O=C(COC(=O)c1cc(=O)[nH]c2ccccc12)NCc1ccco1`, for which the % elongation is 107% (inactive) and the z-score is 0.6. Further, the % elongation under setting [1] is 101%.

For `CCCN(Cc1nc2cc(Cl)ccc2c(=O)[nH]1)C(=S)NC`, the % elongation is 99% (inactive) and the z-score was -0.3. The % elongation under setting [1] turned out to be 99%.

With `O=C1Nc2ccccc2N(c2ccccc2)N1`, the % elongation is 101% (inactive) and the z-score worked out at 0.4. Further, the % elongation under setting [1] came to 105%.

Regarding `CCC(=O)Nc1ccc(C(=O)n2nnc3ccccc32)cc1`, the % elongation was 104% (inactive) and the z-score is 1. For the same compound, the % elongation under setting [1] stood at 102%.

Regarding `Cc1ccc2oc(=O)c3cc(C(=O)NC4CCCC4)sc3c2c1`, the % elongation is 104% (inactive) and the z-score amounted to 0.9. Further, the % elongation under setting [1] was found to be 98%.

For `CCCc1nc2c3ccccc3ncn2n1`, the % elongation was 105% (inactive) and the z-score was 0.4. Besides, the % elongation under setting [1] amounted to 113%.

As for `Cc1ccc(Cn2c(CNC(=O)c3ccccc3)nc3ccccc32)cc1`, the % elongation was 100% (inactive) and the z-score turned out to be -0.3. Under setting [1], the % elongation came to 104%.

Consider `CSc1nc(=O)n(Cc2ccccn2)c2c1CCC2`, for which the % elongation was 101% (inactive) and the z-score is 0.1. In addition, the % elongation under setting [1] was determined as 104%.

As for `CCOC(=O)C1(C2(O)C(=O)c3ccccc3C2=O)CCCC1=O` (stereo unspecified), the % elongation was 75% (active) and the z-score was -3.1. For the same compound, the % elongation under setting [1] was 72%.

Turning to `C=C(C)CNC(=S)NN`, the % elongation is 83% (active) and the z-score was -1.3. Besides, under setting [1], the % elongation came to 86%.

`Cc1ccc(NC2=C/C(=N/S(=O)(=O)c3ccc(F)cc3)c3ccccc3C2=O)cc1C`: the % elongation is 102% (inactive) and the z-score was 0.1. In addition, the % elongation under setting [1] came to 106%.

With `COc1ccc(OCCOc2ccccc2F)cc1`, the % elongation was 104% (inactive) and the z-score stood at 1.2. In addition, the % elongation under setting [1] is 102%.

Turning to `O=C(COC(=O)C1CCC(=O)N1)Nc1nc(-c2ccccc2)cs1` (stereo unspecified), the % elongation was 101% (inactive) and the z-score is -0.2. Moreover, the % elongation under setting [1] was found to be 104%.

In the case of `O=C1CCC(=O)N1OCC1CCCN2CCCCC12` (stereo unspecified), the % elongation is 104% (inactive) and the z-score is 0.1. Besides, under setting [1], the % elongation amounted to 108%.

With `CCOc1ccc(N2CC(c3nc4ccccc4n3CCOc3ccc(OC)cc3)CC2=O)cc1` (stereo unspecified), the % elongation is 111% (inactive) and the z-score is 0.9. For the same compound, the % elongation under setting [1] was determined as 107%.

In the case of `O=C(CSc1nnc(-c2c[nH]c3ccccc23)o1)NCC1CN(Cc2ccccc2)CCO1` (stereo unspecified), the % elongation is 105% (inactive) and the z-score was found to be 0.1. Also, the % elongation under setting [1] is 109%.

With `Cc1nc(N(CC(=O)OC2CC(C)CCC2C(C)C)S(=O)(=O)c2ccc(N)cc2)c(C)n1N` (stereo unspecified), the % elongation was 102% (inactive) and the z-score amounted to 0.1. For the same compound, the % elongation under setting [1] turned out to be 92%.

For `COC(=O)c1c(NC(=O)C(C)Oc2ccc(Cl)c(C)c2)sc(C)c1C` (stereo unspecified), the % elongation is 109% (inactive) and the z-score is 0.5. Under setting [1], the % elongation came to 106%.

Take `CCN1CCN(C(=O)C2CCCCC2C(=O)O)CC1` (stereo unspecified): the % elongation was 102% (inactive) and the z-score is 0. Further, the % elongation under setting [1] worked out at 103%.

Regarding `CCN(C(=O)c1sc2nc3n(c(=O)c2c1C)CCCC3)c1ccccc1`, the % elongation was 100% (inactive) and the z-score was -1.2. Also, the % elongation under setting [1] is 100%.

For the compound `O=C(NC1CCCCC1)c1ccc(-n2ccc3ccccc32)s1`, the % elongation is 100% (inactive) and the z-score came out at -0.2. Also, the % elongation under setting [1] stood at 101%.

(Values after PubChem BioAssay AID588519 (ICCB-Longwood Screening Facility, Harvard Medical School, 2011).)
